Shown are actives, neighbours in structure and some others; about 2.4% of the full set was active somewhere.
D2 PAM-1 = human D2 receptor positive allosteric modulation; P14416; DiscoveRx D2 beta-arrestin cells, luminescence, 90 min; 100% = 57 uM dopamine signal; potentiation, % (test concentration not listed); 0.23% of 360,000 active; AID 624464; in the data active = potentiation above about 50%; inconclusive = mostly about 30% to 49%
Target sequence (P14416 whole entry, looked up): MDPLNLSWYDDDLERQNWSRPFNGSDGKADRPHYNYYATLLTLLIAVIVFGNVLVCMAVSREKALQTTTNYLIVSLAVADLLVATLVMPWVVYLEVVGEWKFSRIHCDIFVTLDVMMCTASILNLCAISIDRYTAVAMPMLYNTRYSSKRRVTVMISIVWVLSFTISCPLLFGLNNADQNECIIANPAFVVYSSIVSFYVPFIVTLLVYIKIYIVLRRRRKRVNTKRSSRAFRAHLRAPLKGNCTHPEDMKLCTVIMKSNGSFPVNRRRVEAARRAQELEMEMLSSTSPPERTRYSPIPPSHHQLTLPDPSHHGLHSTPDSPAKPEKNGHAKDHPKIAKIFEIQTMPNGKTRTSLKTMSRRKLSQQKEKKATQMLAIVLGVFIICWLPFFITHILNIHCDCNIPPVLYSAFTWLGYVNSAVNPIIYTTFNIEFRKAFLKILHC
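PathHunter beta-arrestin assay in DiscoveRx D2 cells. Compounds were added with an EC20 of dopamine (50 nM final) for 90 min at 37 deg C. Luminescence was read 1 h after detection reagent, with 57 uM dopamine as the EC100 control.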
D2 antagonist = D2 dopamine receptor (human) antagonism; P14416; inhibition, % at 10 µM; HEK293 TREx D2 cells, calcium flux, dopamine EC80; AID 485344; 2% of 340,000 active; in the data active = inhibition above about 30%; inactive = below that, where a call was filed; note: 0% is about no effect
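Measurement of antagonist activity uses fluorescent calcium dye in inducible HEK293 T-REx D2 cells: 10 s baseline, compound addition with 180 s read, EC80 dopamine addition with a further 180 s read.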
D2 PAM-2 = positive allosteric modulators of human D2 dopamine receptor; P14416; HEK293 T-REx D2, calcium flux, EC20 dopamine potentiation; potentiation, % at 10 µM; 0.34% of 340,000 active; AID 485347;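 active = potentiation over 3 SD above the plate norm, cut at about 30% in these data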; note: 0% is about no effect
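Cells plated with tetracycline inducer and held overnight at 30 C; calcium dye loaded 30–90 min at room temperature; baseline taken, compound added and read 180 s; EC20 dopamine then added and read 180 s.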
D2 ag-1 = activates the human D2 dopamine receptor; P14416; activation, % (concentration not given with the values); 0.084% of 360,000 active; DiscoveRx PathHunter D2 beta-arrestin, luminescence, 90 min; 100% = 57 uM dopamine signal; in the data active = activation above about 40%; inconclusive = between about 15% and that limit
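DiscoveRx PathHunter D2 beta-arrestin cells (2,100/well) attached overnight, then compound-stimulated 90 min at 37 C in HBSS/10 mM HEPES/0.1% Tween-20 buffer; beta-galactosidase complementation read by luminescence after 1 h at ambient temperature. Dopamine 57 uM final (EC100) as control.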
D2 ag-2 = agonists of human D2 dopamine receptor. P14416. 0.53% of 340,000 active. activation, % at 2 µM. HEK293 T-REx D2 cells, calcium flux agonist mode. AID 485358;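 active = activation over 3 SD above normal in the single-dose calcium agonist read, cut at about 30% in these data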; note: 0% is about no effect
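Agonism scored from kinetic calcium signal (1 read/sec, 180 s) following compound pin transfer, after a 10 s baseline. Cells: HEK293 Trex line expressing inducible D2 receptor coupled to calcium, dye-loaded after overnight culture at 30 C.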
* hit, by the source's call.

`CCNc1ccc(S(=O)(=O)N2CCCCC2)cn1` gave D2 PAM-1 -3.1, D2 antagonist 33.1*, D2 PAM-2 3.5, D2 ag-1 4.6 and D2 ag-2 0.1.
CCC(=O)N1CCc2cc(S(=O)(=O)N3CCN(c4ccccc4F)CC3)ccc21 was read as D2 PAM-2 -2.7 and D2 ag-2 1.2.
Screening CCC(=O)N(Cc1cc(=O)[nH]c2ccccc12)c1ccc(OC)cc1 returned D2 PAM-1 -7.6, D2 antagonist 3.4, D2 PAM-2 -11.8, D2 ag-1 4.6 and D2 ag-2 -0.2.
`O=C(O)CCS(=O)(=O)c1cccc2cccnc12` gave D2 PAM-1 -18.0, D2 antagonist 31.0*, D2 PAM-2 16.7, D2 ag-1 -1.2 and D2 ag-2 0.9.
CC1(C)CC(=O)C(C(C2=C(O)CC(C)(C)CC2=O)c2ccc([N+](=O)[O-])cc2)C(=O)C1 (configuration not stated) was read as D2 PAM-1 -7.7, D2 antagonist 33.1*, D2 PAM-2 2.6, D2 ag-1 -0.4 and D2 ag-2 -0.1.
For COc1ccc(-c2c(C)[nH]n3c(=O)c(Cc4ccccc4)c(C)nc23)cc1 the results were D2 PAM-1 -40.0, D2 antagonist 31.2*, D2 PAM-2 -24.3, D2 ag-1 -2.5 and D2 ag-2 1.3.
Screening COc1cc(OC)c(NC(=O)c2ccc3c(c2)N(Cc2ccc(C)cc2)CCS3)cc1Cl returned D2 PAM-2 -4.9 and D2 ag-2 0.3.
`Cn1c(=O)cc(OCC(=O)NCCCN2CCN(c3cccc(Cl)c3)CC2)c2ccccc21` gave D2 PAM-1 -10.6, D2 antagonist 77.2*, D2 PAM-2 -24.0, D2 ag-1 7.6 and D2 ag-2 69.3*.
For O=Cc1c(C(=O)O)n(CC(=O)O)c2ccccc12 the results were D2 PAM-1 69.0*, D2 antagonist -14.1, D2 PAM-2 2.0, D2 ag-1 13.3 and D2 ag-2 2.2.
`NC1=C(Cl)C(=O)c2ccccc2C1=O` gave D2 PAM-1 51.2* and D2 ag-1 10.3.
Screening Cc1cn2c(=O)c(C(=O)N3CCN(c4ccccc4F)CC3)cnc2s1 returned D2 PAM-1 4.7, D2 antagonist 13.4, D2 PAM-2 5.1, D2 ag-1 -2.2 and D2 ag-2 0.6.
Screening COc1ccc(-c2nc(C)c(CCNC(=O)C(=O)Nc3ccccc3OC)s2)cc1 returned D2 PAM-2 13.9 and D2 ag-2 1.1.
COc1ccc(-c2cc(C(=O)Nc3cc(Br)ccc3O)no2)cc1 was read as D2 PAM-1 -0.1, D2 antagonist 35.6*, D2 PAM-2 7.9, D2 ag-1 0.5 and D2 ag-2 -1.5.
COc1ccc2c(c1)CC(C(=O)N1CCC(C(N)=O)CC1)CO2 (configuration not stated) was read as D2 PAM-2 3.8.
CCC(Sc1nncn2c1cc1oc(C)cc12)C(=O)Nc1ccc(F)cc1 (configuration not stated) was read as D2 PAM-2 3.8 and D2 ag-2 0.3.
For CN1CCN(c2ccc(NC(=O)c3ccc(Br)o3)cc2)CC1 the results were D2 PAM-1 0.3, D2 antagonist 9.4, D2 PAM-2 -4.1, D2 ag-1 -0.6 and D2 ag-2 0.7.
Screening O=C(CN1CCCN(Cc2ccc(F)cc2Cl)C1=O)NC1CCCCCCC1 returned D2 PAM-1 -16.1, D2 antagonist -6.9, D2 PAM-2 -3.9, D2 ag-1 -1.0 and D2 ag-2 1.1.
Screening O=C(NC1CCCC1)c1ccc(CS(=O)(=O)Cc2ccccc2F)o1 returned D2 PAM-1 -5.9, D2 antagonist -5.6, D2 PAM-2 -8.7, D2 ag-1 2.2 and D2 ag-2 0.2.
For COc1ccc(C)cc1NC(=O)NC1CCCCCCC1 the results were D2 PAM-1 -31.7, D2 antagonist 32.0*, D2 PAM-2 -17.1, D2 ag-1 -2.1 and D2 ag-2 0.1.
CCN(CC)c1ccc(NC(=O)C2CCN(S(=O)(=O)c3ccc4c(c3)oc(=O)n4C)CC2)c(C)c1 was read as D2 PAM-2 4.1 and D2 ag-2 -0.6.
`CN(C)S(=O)(=O)c1ccc(Cl)c(NC(=O)CN2CCC(Cc3ccccc3)CC2)c1` gave D2 PAM-1 -25.5, D2 antagonist 42.3*, D2 PAM-2 -10.3, D2 ag-1 1.9 and D2 ag-2 -4.6.
For CC1(OC(=O)C2CCCC2)C(=O)C=C2C=C(c3ccsc3)N(c3ccccc3)C=C2C1=O (configuration not stated) the results were D2 PAM-1 -1.5, D2 antagonist 36.0*, D2 PAM-2 9.0, D2 ag-1 14.9 and D2 ag-2 0.3.
Screening CCN(c1ccc(OC)cc1)S(=O)(=O)c1nnc(NC(=O)COc2ccccc2)s1 returned D2 PAM-1 -5.5, D2 antagonist -9.4, D2 PAM-2 37.3*, D2 ag-1 4.8 and D2 ag-2 -0.2.
For CC(NCC(=O)Nc1cc(S(=O)(=O)N2CCOCC2)ccc1N1CCOCC1)c1ccco1 (configuration not stated) the results were D2 PAM-1 -2.1, D2 antagonist 63.6*, D2 PAM-2 8.3, D2 ag-1 5.3 and D2 ag-2 1.5.
Screening Cc1ccc(NC(=O)C2C3C=CC4(O3)C2C(=O)N(CCN2CCOCC2)C4C(=O)NC2CCCCC2)cc1C (configuration not stated) returned D2 PAM-1 -4.9, D2 antagonist 0.7, D2 PAM-2 0.9, D2 ag-1 -1.9 and D2 ag-2 0.4.
For Cc1onc(-c2c(F)cccc2Cl)c1C(=O)Nc1cc(S(=O)(=O)N2CCCCC2)ccc1O the results were D2 PAM-1 -0.8 and D2 ag-1 -0.3.
CCOc1ccc(-c2cc3c(=O)n(Cc4nc(-c5cccc(OC)c5OC)oc4C)ccn3n2)cc1Cl was read as D2 PAM-2 13.2 and D2 ag-2 0.7.
`COc1cccc(CN(C)C(=O)CN2C(=O)NC(c3ccccc3)(c3ccccc3)C2=O)c1` gave D2 PAM-1 -3.0, D2 antagonist -8.3, D2 PAM-2 4.0, D2 ag-1 -4.0 and D2 ag-2 0.3.
For O=C(Nc1ccc(N2CCOCC2)cc1)c1ccc(Br)o1 the results were D2 PAM-1 -2.2, D2 antagonist 71.2*, D2 PAM-2 5.0, D2 ag-1 1.0 and D2 ag-2 0.4.
Screening COc1ccc(C(CNC(=O)c2cccc(S(=O)(=O)Nc3ccccc3OC)c2)N2CCCC2)cc1 (configuration not stated) returned D2 PAM-1 -34.3, D2 antagonist -8.3, D2 PAM-2 -28.8, D2 ag-1 0.2 and D2 ag-2 1.1.
